For 107 molecules, INHIBITION results are on record in ChEMBL document CHEMBL4513216, “Probing the Open Global Health Chemical Diversity Library for Multistage-Active Starting Points for Next-Generation Antimalarials” (ACS Infect Dis, 2020).

Among all 65,000 compounds or so, about 2,100 (3.2%) showed an effect of 50% or more. The median lay at about -52%. For the sample, strong results were picked, then their nearest neighbours and some compounds at random.

This experiment has as its system Plasmodium falciparum. The experiment in a line: Screen against P. falciparum Asexual Blood Stage (ABS), at 5uM. The note with it: tested at 5 uM. It counts as functional, Dd2.
Regarding `CCCc1cc(NCCN2CCNC2=O)n2nccc2n1`, the INHIBITION came out at -34.9%. Take `Cc1cc(CN(C)CC2CCCN(CCc3ccc(Cl)cc3)C2)[nH]n1` (configuration not stated): the INHIBITION was -65.3%.

As for `CCOc1ccc(CN(CCC#N)CCN2CCOCC2)cc1OC`, the INHIBITION was -99%. Under `CC(OCC1CC1)C(=O)Nc1ncccc1I` (configuration not stated) stands -86.5%; under `CN(C)CCOCc1nnc2n1CCN(Cc1ccc(F)cc1)CC2`, -137%. Take `COc1ccsc1C(=O)Nc1cc(CN2CCOCC2)ccc1C`: the INHIBITION is -12.8%. With `CC(C)(C)n1nnnc1CN(Cc1ccccc1)Cc1ccc(Cl)cc1`, the INHIBITION turned out to be 67.5%. Take `O=C(c1ccc2[nH]ccc2c1)N1CCCSCC1CN1CCCC1` (configuration not stated): the INHIBITION is 21.3%. As for `Oc1cc(CCC2CCCCN2)cc(-c2cccnc2)c1` (configuration not stated), the INHIBITION turned out to be 69%. On to `CN(Cc1ccccc1)C(=O)[C@@H]1Cc2[nH]cnc2CN1C`, for which the INHIBITION is reported as 42.2%. For the molecule `COC1(CNC(=O)NCCOc2ccccc2)CCSC1` (configuration not stated), the INHIBITION is -45.4%.

On to `CCN(CC)c1ccc(NS(=O)(=O)c2cnn(C)c2)cn1`, for which the INHIBITION was -98.6%. As for `Cc1noc(CN2C[C@@H]3CC[C@H]2CN(C2Cc4ccccc4C2)C3)n1`, the INHIBITION is given as 3.93%. `Cc1ccc2c(c1)C(NCc1ncnn1C)CC2` (configuration not stated): the INHIBITION is recorded as -64.9%. As to `Cc1ccc(-n2cccn2)cc1S(=O)(=O)N1C[C@H]2CC[C@@H](C1)N(C)C2`, the INHIBITION is listed as 63.6%.

For the molecule `CN1CCc2nc(C3CCCN(C(=O)CC(C)(C)C)C3)ncc2C1` (configuration not stated), the INHIBITION is reported as -102%. For the molecule `C[C@@H]1CN(c2nc3c(cc2C(N)=O)CCC3)CC[C@@]1(O)C1CCC1`, the INHIBITION was -80.6%. Under `O=C(NC1CC1)N1CCOCC2(C1)CN(c1ccccc1)C(=O)CO2` (configuration not stated) stands -77.9%. Take `CC(NC(=O)NCCCn1cncn1)c1ccc(F)cc1` (configuration not stated): the INHIBITION is 20.8%. Take `CN(C)CC1(O)CCN(Cc2cnc3c(-c4ccccc4)cnn3c2)C1` (configuration not stated): the INHIBITION is given as 65%.

With `C[C@]1(O)CN(CC(=O)N2CCCC2)CC[C@@H]1Oc1cccc(F)c1`, the INHIBITION is reported as 25%. As to `CN(C)c1cc(C(=O)N2CCCCC2)ccn1`, the INHIBITION is given as -78.5%. Consider `Cc1nc(Nc2nccs2)cc(C2CN(C(C)C)C2)n1`, for which the INHIBITION worked out at 59.7%. `Nc1cc(N2CCOCC(Cc3ccc4[nH]ccc4c3)C2)ncn1` (configuration not stated): the INHIBITION was -6.79%. Under `COCc1ccccc1CNCc1c(C)nn(C)c1N(C)C` stands -36.8%. Under `COc1c(CNC2CCCOc3ccccc32)c(C)nn1C` (configuration not stated) stands -42.2%; under `Cc1nn(C)c2nc(N(Cc3cnn(C)c3)C3CCCCC3)sc12`, 60%; under `CN1CCN(c2ccc(Cl)cc2NC(=O)c2ccco2)CC1`, 42%. The figure for `CCOCC1CN(C(=O)c2cnccn2)Cc2cnn(CC3CC3)c21` (configuration not stated) is -127%; for `CC1CCN(CC2(O)CCCN(Cc3cccc(F)c3F)C2=O)CC1` (configuration not stated) it is -71.6%.

Turning to `COCCN1CCC2(CC1)COc1ccccc1S(=O)(=O)N(C)C2`, the INHIBITION amounted to -7.6%.

Turning to `CN(C)CCN1CCCC12CCCN(Cc1ccco1)C2` (configuration not stated), the INHIBITION was -71.8%. Turning to `Cc1cc(C)n(CCCNc2ncnc3c2NC(=O)CN3)n1`, the INHIBITION amounted to -40.1%. With `CCNC(c1cccnc1)c1ccc(F)c(C)c1` (configuration not stated), the INHIBITION is 25.4%. The figure for `Cc1nn(C)c(C)c1NC(=O)c1cccc(CN2CC[C@H](O)C2)c1` is -133%; for `COc1c(CNC2(c3ccc(Cl)cc3)CCC2)c(C)nn1C` it is 60.5%; for `CC(=O)NCCNCc1cn(CCN2CCSCC2)nc1C` it is -18%. Under `CC(C)c1cc(C(=O)N2CCCC(Cn3cc(CO)nn3)C2)on1` (configuration not stated) stands -137%. On to `Cc1ccc2c(c1)CN(C(=O)c1cccnc1)C(CN(C)C)CO2` (configuration not stated), for which the INHIBITION is 29.2%. On to `Cn1ncc2c1NC(=O)CC2c1ccccc1Br` (configuration not stated), for which the INHIBITION stood at -46.4%.

Consider `NC1CCCCN(Cc2ccccc2CS(=O)(=O)c2ccccc2)C1` (configuration not stated), for which the INHIBITION turned out to be 55.9%. `Cc1ccc(S(=O)(=O)N2CCC(S(=O)(=O)c3nncn3C)CC2)cc1C`: the INHIBITION was -31.9%.

On to `COCc1nc2ncc3c(=O)n(-c4ccccc4OC)ccc3n2n1`, for which the INHIBITION is given as -152%. Turning to `CC(C)C(=O)N1CCCC2(CCCN2CC2CCCC2)C1` (configuration not stated), the INHIBITION stood at 62%. Regarding `CC1CCN(C(=O)C2CCN(c3ccc(Cl)cc3C#N)CC2)CC1`, the INHIBITION was 60.5%. As to `CN(C)CC1(O)CCCN(c2noc(-c3ccccc3)n2)CC1` (configuration not stated), the INHIBITION is given as -3.62%. With `Cc1cccc(C)c1NC(=O)c1cccc(CN2CCCC2C)c1` (configuration not stated), the INHIBITION was 49.8%. As for `CCCS(=O)(=O)N1CCC2(CC1)CN(CC1CCOC1)c1ccccc12` (configuration not stated), the INHIBITION is reported as 50.8%. Take `Cc1ccc(CN2C[C@@H]3COC[C@]3(COc3ccc(C#N)cn3)C2)o1`: the INHIBITION is -45.3%. For the molecule `COc1ncccc1CNC1CCc2c(ccc(=O)n2C)C1` (configuration not stated), the INHIBITION is listed as -74.3%.

`COc1cccc(CN2C[C@@H]3COC[C@]3(COCc3ccccn3)C2)c1`: the INHIBITION came out at 61%. On to `Clc1cc(NCc2nccs2)nc2[nH]ccc12`, for which the INHIBITION is listed as -72%. Turning to `NC(=O)C1CN(Cc2c(O)ccc3oc4c(c23)CCCC4)CCO1` (configuration not stated), the INHIBITION was -23.1%. Take `COc1cccc(CN2CCCCCC2c2cccc(F)c2)c1O` (configuration not stated): the INHIBITION is listed as 57.6%. `CCc1ccc(CN2C[C@@H]3OCCN(c4ccnc(N(C)C)n4)[C@@H]3C2)o1`: the INHIBITION is 9.71%.

Consider `N[C@H]1CN(S(=O)(=O)c2ccccc2)C[C@@H]1C1CC1`, for which the INHIBITION is -0.57%.

Turning to `FC1(F)CCN(Cc2ccncc2)CC12CCN(c1cccnc1)C2` (configuration not stated), the INHIBITION is recorded as 19.1%. With `CCc1nn(-c2cc(Oc3cc(C)ccc3C)ncn2)c(N)c1C#N`, the INHIBITION is reported as -64%. Regarding `CC(C)n1nc2c(cc1=O)CN(c1ncnc3ccccc13)CC2`, the INHIBITION is listed as -52.6%. Under `CC(C)(O)CN1CCN(C(=O)c2cccc3cccnc23)CC1` stands 24.5%. With `Fc1ccccc1-c1nccnc1C1CCCNC1` (configuration not stated), the INHIBITION was 10.7%. In the case of `CN1CCCCCC1C(=O)N1CCN(c2ccccc2C#N)CC1` (configuration not stated), the INHIBITION was found to be 60.4%. `CN(C)c1ccc(C(=O)N2CCCC(n3cccn3)C2)cn1` (configuration not stated): the INHIBITION was -240%. On to `NC(=O)NC(=O)CCN1CCCC1c1cccc2c1OCCO2` (configuration not stated), for which the INHIBITION is on record as 24.8%. With `CN(C)CC(C)(C)Cn1cnc(-c2ccccc2)c1-c1cccc(O)c1`, the INHIBITION is 50.9%. Regarding `CCCN1CCC(c2nc3ccc(NCc4ccccc4)cn3n2)CC1`, the INHIBITION is -1.75%. In the case of `Cc1ncsc1C(=O)N1CCN(CCC(C)C)CC1`, the INHIBITION was -64.6%.

As for `Cc1noc(CS(=O)(=O)C(C)C(=O)N(C)c2ccccc2)n1` (configuration not stated), the INHIBITION was -10%. In the case of `Cc1cccc(C)c1OCC(C)Nc1nc(N)nc2c1CCNC2` (configuration not stated), the INHIBITION stood at 67%.

As to `O=S(=O)(c1cccnc1)N1CCN(Cc2nc(-c3cccs3)cs2)CC1`, the INHIBITION is recorded as -29%. Under `Cc1ccc(-c2nnc(CN3CC(n4cc(C)cn4)C3)o2)cc1` stands -29.5%; under `O=C1NCCCC[C@@H]1NC(=O)C1(N2CCCCC2)Cc2ccccc2C1`, -107%; under `COc1cc(CNCc2ccnc(N3CCCC3)c2)cc(OC)c1`, 61.5%.

In the case of `CCc1nnc(NC(=O)c2ccc(C3CCCN3CC(C)C)s2)s1` (configuration not stated), the INHIBITION was -54.1%. For `CCc1c(C)nc2cc(C3CCN(Cc4cccnc4)C3)nn2c1O` (configuration not stated), the INHIBITION worked out at -81.6%. For the molecule `Cc1cn2nc(Sc3nnc(C(C)C)n3C)sc2n1`, the INHIBITION is on record as -104%. On to `CCc1nc(C2CCCN2CCCc2nc3ccccc3o2)no1` (configuration not stated), for which the INHIBITION turned out to be -157%. As for `CCn1ncc2c1CCCC2NCc1cccc2c1OCCCO2` (configuration not stated), the INHIBITION was found to be -15.3%. With `CNC(=O)N1C[C@@H]2C[C@H](C(=O)Nc3cccnc3)[C@H](C1)O2`, the INHIBITION was -142%. For the molecule `Cc1cc(-c2cnc(NC3CC3)nc2-c2ccoc2C)on1`, the INHIBITION was -62%. The figure for `CCC(CN1CCCC1)n1cncc1-c1cnn(-c2ccc(F)cc2)c1` (configuration not stated) is 43%; for `CC(C)(O)CCc1ccc(C(=O)N2Cc3cnn(CCO)c3C2)cc1` it is -86.5%. Take `CCN1CCCC(CNC(=O)C2(c3cccc(Cl)c3)CC2)C1` (configuration not stated): the INHIBITION is on record as 69.7%. With `CCc1nc(C2CCCN2Cc2nc3ccccc3o2)no1` (configuration not stated), the INHIBITION is -23.2%. Under `COc1ccc2[nH]cc(-c3ccnc(N4CCC(C)CC4)n3)c2c1` stands -172%. For `O=C(O)Cn1nc(C2CC2)c2c(-c3ccc(F)cc3)ccnc21`, the INHIBITION was -143%. The figure for `N[C@H]1CN(C(=O)c2cnc3cc(Cl)ccc3c2O)C[C@@H]1C1CC1` is -22.9%. `O=C(NCC1(O)CCOC1)NCC1(c2ccccc2Cl)CCC1` (configuration not stated): the INHIBITION is reported as -90.2%. The figure for `CN(C)[C@@H]1CCN(S(=O)(=O)C2CC2)[C@H]1Cc1ccccc1` is 64.9%; for `Cc1cc(C)c(C(=O)N2CCCC(O)(CN3CCCC3)C2)cc1C` (configuration not stated) it is -30.5%. Under `Cc1cc(C(N)=O)c2c(Br)cccc2n1` stands -105%. With `c1ccc(C2=NOC3(CCN(Cc4c[nH]c5ccccc45)CC3)C2)cc1`, the INHIBITION is reported as 36.1%. Consider `CCc1nnc(Nc2cccc(C3CCN(c4cnccn4)CC3)n2)s1`, for which the INHIBITION stood at 55.5%. Regarding `Cc1cc(C(=O)N2CCC(N3CCNC3=O)CC2)nn1C(C)(C)C`, the INHIBITION was -59.8%.

With `Cc1cc(C(=O)NCc2ccnc(N3CCN(C)CC3)c2)c(C)s1`, the INHIBITION was 32.2%. Consider `Cc1ccccc1C(=O)N1C[C@@H]2C(CN(C)CCc3ccccn3)[C@@H]2C1` (some centres not stated), for which the INHIBITION is given as -14.6%. Under `COC1CCN(CCNC(=O)NC(C)c2cccc(Cl)c2)CC1` (configuration not stated) stands 23.9%. With `Cc1ccc(N2CC[C@H]3CO[C@H](CN(C)Cc4ccco4)[C@H]3C2)nn1`, the INHIBITION is -35.9%. As for `Cc1csc(N2CCN(CC(=O)Nc3ccncc3)CC2C)n1` (configuration not stated), the INHIBITION is reported as -32.7%. For `CCc1ccsc1C(=O)N1CCN(CCN2C(=O)CCC2=O)CC1`, the INHIBITION is on record as -170%.

`CCNc1nc2c(s1)C(=O)CN(C(=O)NCc1ccccc1)C2`: the INHIBITION is listed as -146%.

On to `Cn1ccnc1CN1CCC2(CC1)CN(Cc1cccnc1)C(=O)CO2`, for which the INHIBITION was -38.8%. For `O=C(c1ccncc1)N1CCC2(CC1)CCN(C(=O)c1cccnc1)C2`, the INHIBITION was -57.2%. `CC(C)CCN1Cc2c(C(=O)N3CCCC3)nn(C)c2C1`: the INHIBITION is reported as -58.9%. Take `CN(C)C(=O)Cn1c2c(ccc1=O)CCN(Cc1cnn(C)c1)CC2`: the INHIBITION is listed as -39.8%. Under `Cc1ccccc1COCCOCn1c(C)cc(=O)[nH]c1=O` stands -70.8%; under `CC(c1ccccc1)N1CCC(NC(=O)CCc2ccsc2)CC1` (configuration not stated), 54.8%.
